In PubChem BioAssay one finds growth inhibition, inhibition and outcome data, which are given here for 18 compounds.

A number with no mark means an inactive call. For part of these data: Measured potencies and affinities stand elsewhere. Active and inactive are the calls of the source. Unless noted, how the calls were made is not given here.

What is called inhibition is the drop in the measured response relative to a control, in per cent.

A short description of assay [1]: antimalarial activity against Dd2 strain (AID 2302;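 active means growth inhibition above 50% at the single 2 µM test dose, taken to imply half-maximal potency below 2 µM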;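 further: 0% = DMSO untreated growth and 100% = chloroquine plus artemisinin killed control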). To be noted: P. falciparum Dd2 in RBCs, LDH growth readout, 72 h; at 2 µM; hits give high values.
A short description of assay [2]: HepG2 cytotoxicity, primary screen, cytotoxicity control for P. falciparum antimalarial project, cell-based, ATP luminescence (AID 2303;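 active means inhibition above 50%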;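 further: 0% = DMSO wells and 100% = digitonin-killed cells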). To be noted: HepG2 viability, 24-48 h, at 10 µM, hits give high values.
Assay [3] has as its target L-lactate dehydrogenase (Plasmodium falciparum (isolate CDC / Honduras)) (UniProt Q27743). The assay is described as follows: PfLDH activity inhibition – cell lysate, 3D7 strain, counter-screen for P. falciparum growth inhibition project (AID 2304).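 Further: 0% = vehicle and 100% = reference inhibitor.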 The note with it: P. falciparum 3D7 crude extract, LDH APAD/NBT absorbance; at 2 µM; hits give high values. Background: The purpose of a counterscreen is to sort out artefacts and off-target activity.

Assay [4] can be described thus: inhibition of 3D7 malaria parasite growth – strain 3D7 (AID 2306).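 Further: 0% = DMSO wells and 100% = chloroquine plus artemisinin control wells.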 To be noted: P. falciparum 3D7 erythrocytic growth, LDH absorbance, 72 h; at 2 µM; hits give high values.
For assay [5], the target named is Calcium-dependent protein kinase 1 (Plasmodium falciparum (isolate 3D7)) (UniProt P62344). The assay is described as follows: PfCDPK1 kinase inhibitors, biochemical, TCAMS library (AID 1159585; cut-off not given, nearly all actives have IC50 up to about 0.98 µM;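 further: inhibitors leave more ATP so luminescence rises with inhibition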). The note with it: recombinant PfCDPK1, Kinase-Glo ATP depletion luminescence.
Calcium-dependent protein kinase 1 (Plasmodium falciparum (isolate 3D7)), sequence (P62344 whole entry, looked up): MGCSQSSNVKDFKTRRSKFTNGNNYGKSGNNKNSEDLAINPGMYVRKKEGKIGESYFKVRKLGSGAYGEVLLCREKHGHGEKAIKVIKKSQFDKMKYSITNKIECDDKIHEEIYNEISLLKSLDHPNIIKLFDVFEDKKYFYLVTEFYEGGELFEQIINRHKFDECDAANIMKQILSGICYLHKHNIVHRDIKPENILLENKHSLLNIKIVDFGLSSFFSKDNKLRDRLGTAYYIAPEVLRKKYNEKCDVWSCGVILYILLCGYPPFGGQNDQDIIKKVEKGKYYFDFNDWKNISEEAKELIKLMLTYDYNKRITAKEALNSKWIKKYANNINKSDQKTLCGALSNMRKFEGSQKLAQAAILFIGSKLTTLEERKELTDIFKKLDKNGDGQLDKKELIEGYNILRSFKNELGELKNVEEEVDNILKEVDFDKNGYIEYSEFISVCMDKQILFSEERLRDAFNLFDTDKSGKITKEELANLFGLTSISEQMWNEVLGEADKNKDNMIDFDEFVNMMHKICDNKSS
Assay [6] has as its target Plasmodium falciparum protein kinase 6 (PK6, PF3D7_1337100) (UniProt Q8IDW1). Put plainly: PfPK6 kinase inhibitors, biochemical, TCAMS library (AID 1159586). The note with it: recombinant PfPK6, Kinase-Glo ATP depletion luminescence.
For assay [7], the target named is Protein kinase 7 (PK7), Plasmodium falciparum 3D7 (PF3D7_0213400) (UniProt Q7YTF7). Put plainly: inhibition of Plasmodium PK7 catalytic activity – biochemical, TCAMS antimalarial set, Kinase-Glo luminescence (AID 1159587). To be noted: recombinant PfPK7, Kinase-Glo ATP depletion luminescence.
Protein kinase 7 (PK7), Plasmodium falciparum 3D7 (PF3D7_0213400), sequence (Q7YTF7 1-343): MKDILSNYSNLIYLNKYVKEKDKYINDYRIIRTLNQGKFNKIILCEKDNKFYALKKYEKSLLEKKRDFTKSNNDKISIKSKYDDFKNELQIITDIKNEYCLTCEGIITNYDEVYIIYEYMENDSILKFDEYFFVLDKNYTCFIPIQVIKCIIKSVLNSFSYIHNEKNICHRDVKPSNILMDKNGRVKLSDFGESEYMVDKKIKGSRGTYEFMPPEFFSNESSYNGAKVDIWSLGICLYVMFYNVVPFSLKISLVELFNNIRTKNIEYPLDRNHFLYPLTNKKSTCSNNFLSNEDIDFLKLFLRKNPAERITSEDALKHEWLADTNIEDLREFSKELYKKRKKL
The target in assay [8] is Calcium-dependent protein kinase 4 (Plasmodium falciparum (isolate 3D7)) (UniProt Q8IBS5). The assay is described as follows: PfCDPK4 kinase inhibitors, biochemical, TCAMS library (AID 1159588; cut-off not given, nearly all actives have IC50 up to about 0.91 µM). To be noted: recombinant PfCDPK4, Kinase-Glo ATP depletion luminescence. In general terms: Kinase-Glo measures the ATP left after a reaction by luminescence.
Calcium-dependent protein kinase 4 (Plasmodium falciparum (isolate 3D7)), sequence (Q8IBS5 whole entry, looked up): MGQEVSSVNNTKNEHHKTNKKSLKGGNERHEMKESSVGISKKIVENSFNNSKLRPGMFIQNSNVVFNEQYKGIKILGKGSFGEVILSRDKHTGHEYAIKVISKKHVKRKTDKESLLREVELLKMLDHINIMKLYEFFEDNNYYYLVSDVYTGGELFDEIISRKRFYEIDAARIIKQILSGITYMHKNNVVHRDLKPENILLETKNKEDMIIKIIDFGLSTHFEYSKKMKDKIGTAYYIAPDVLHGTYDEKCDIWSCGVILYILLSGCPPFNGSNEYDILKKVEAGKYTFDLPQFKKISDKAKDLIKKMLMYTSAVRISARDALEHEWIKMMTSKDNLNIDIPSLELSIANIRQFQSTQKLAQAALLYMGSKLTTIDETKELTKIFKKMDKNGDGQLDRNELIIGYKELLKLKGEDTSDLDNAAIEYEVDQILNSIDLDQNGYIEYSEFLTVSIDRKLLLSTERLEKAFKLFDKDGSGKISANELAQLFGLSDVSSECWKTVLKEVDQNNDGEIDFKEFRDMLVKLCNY

L-lactate dehydrogenase (Plasmodium falciparum (isolate CDC / Honduras)), sequence (Q27743 whole entry, looked up): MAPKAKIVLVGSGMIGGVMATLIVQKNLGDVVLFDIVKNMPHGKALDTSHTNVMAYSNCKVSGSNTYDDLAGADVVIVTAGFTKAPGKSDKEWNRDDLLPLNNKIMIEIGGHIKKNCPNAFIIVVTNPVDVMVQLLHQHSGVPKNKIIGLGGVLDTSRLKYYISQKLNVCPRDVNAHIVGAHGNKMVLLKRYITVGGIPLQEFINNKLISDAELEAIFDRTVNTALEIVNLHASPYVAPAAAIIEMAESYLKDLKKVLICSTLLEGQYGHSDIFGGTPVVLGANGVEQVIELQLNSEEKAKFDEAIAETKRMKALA
Plasmodium falciparum protein kinase 6 (PK6, PF3D7_1337100), sequence (Q8IDW1 1-305): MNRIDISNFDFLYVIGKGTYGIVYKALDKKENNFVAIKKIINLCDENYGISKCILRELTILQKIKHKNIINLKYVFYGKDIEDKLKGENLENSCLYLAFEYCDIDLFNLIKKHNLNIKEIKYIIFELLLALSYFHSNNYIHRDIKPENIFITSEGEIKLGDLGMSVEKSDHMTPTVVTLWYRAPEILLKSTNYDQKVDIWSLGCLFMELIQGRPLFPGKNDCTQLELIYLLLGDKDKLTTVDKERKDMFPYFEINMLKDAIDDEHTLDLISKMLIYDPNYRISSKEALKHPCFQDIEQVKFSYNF

Turning to `COc1cccc(NC(=O)c2ccc(NCCCN3CCC(C)CC3)c([N+](=O)[O-])c2)c1`, the results for the growth inhibition in assay [1] and in assay [4] were 46% and 100% (active), respectively. Moreover, the inhibition in assay [2] is 9%; in assay [3], -6%. The outcome in assay [5], in assay [6], in assay [7] and in assay [8] was inactive.

`CC(=O)c1c[nH]c2ccc(/C=C/C(=O)NC3CCC(CCN4CCc5ccc(C#N)cc5CC4)CC3)cc12` (centres undefined): the growth inhibition is 98% (active) in assay [1] and 101% (active) in assay [4]. Moreover, the inhibition in assay [2] is 11%; in assay [3], 9%. For the same compound, the outcome in assay [5], in assay [6], in assay [7] and in assay [8] was inactive.

For `O=C(Nc1nc2cc(S(=O)(=O)NCc3ccc(Cl)c(Cl)c3)ccc2n1CCCN1CCCC1)c1ccc(Cl)cc1`, the growth inhibition in assay [1] is 16%; in assay [4], 89% (active). The inhibition in assay [2] is 57% (active); in assay [3], -1%. Besides, the outcome in assay [5], in assay [6], in assay [7] and in assay [8] was inactive.

Turning to `Oc1ccc2[nH]c(-c3cccc(F)c3)nc2c1CNCc1ccccc1`, the growth inhibition in assay [1] is 55% (active); in assay [4], 92% (active). In addition, the inhibition is 29% in assay [2] and -2% in assay [3]. Besides, the result in assay [5], in assay [6], in assay [7] and in assay [8] was inactive.

Regarding `Cc1cnc(C(=O)Nc2ccc(-c3cccc(-c4nc5ccccc5[nH]4)c3)cc2)cn1`, the growth inhibition in assay [1] was 8%; in assay [4] it was 93% (active). The values for the inhibition in assay [2] and in assay [3] were 77% (active) and -3%, respectively. Moreover, the outcome in assay [5], in assay [6], in assay [7] and in assay [8] was inactive.

As for `FC(F)(F)c1ccc2nc(-c3ccc(-c4cccc(CNCCc5ccncc5)c4)s3)[nH]c2c1`, the growth inhibition in assay [1] is 95% (active); in assay [4] it was 100% (active). Besides, the inhibition in assay [2] was 20%; in assay [3], -6%. In addition, the result in assay [5], in assay [6], in assay [7] and in assay [8] was inactive.

In the case of `CCOc1ccc(-c2nc(NC(=O)Cc3cccc(OC)c3)sc2C)cc1`, the growth inhibition is 28% in assay [1] and 97% (active) in assay [4]. In addition, the inhibition in assay [2] is 15%; in assay [3] it was 3%. The result in assay [5], in assay [6], in assay [7] and in assay [8] was inactive.

Consider `O=C(CCc1cnc[nH]1)Nc1cccc(-c2ccc(-c3nc4ccc(F)cc4[nH]3)cc2)c1`, for which the growth inhibition in assay [1] is 79% (active); in assay [4] it was 101% (active). Moreover, the inhibition was 18% in assay [2] and -1% in assay [3]. Moreover, the outcome in assay [5], in assay [6], in assay [7] and in assay [8] was inactive.

Turning to `CN(C)C(CNC(=O)c1cc(-c2ccncc2)c(-c2ccc(NC(=O)Nc3cccc(Cl)c3)cc2)o1)c1ccccc1` (centres undefined), the growth inhibition in assay [1] was 100% (active); in assay [4] it was 101% (active). In addition, the inhibition in assay [2] was 12%; in assay [3], -1%. Besides, the result in assay [5], in assay [6], in assay [7] and in assay [8] was inactive.

As to `ON=C(c1nc2ccccc2[nH]1)c1nc2ccccc2[nH]1`, the growth inhibition in assay [1] was 68% (active); in assay [4], 93% (active). Also, the inhibition was 36% in assay [2] and 6% in assay [3]. The outcome in assay [5], in assay [6], in assay [7] and in assay [8] was inactive.

With `CCCOc1cc(O)c(-c2n[nH]c(C)c2Oc2ccccc2)cc1CC`, the growth inhibition in assay [1] is 46%; in assay [4] it was 91% (active). The values for the inhibition in assay [2] and in assay [3] were -14% and 1%, respectively. Also, the outcome in assay [5], in assay [6], in assay [7] and in assay [8] was inactive.

With `CCN1CCN(Cc2c(O)ccc3c(=O)c(Oc4cc(C)cc(C)c4)c(C(F)(F)F)oc23)CC1`, the growth inhibition was 90% (active) in assay [1] and 96% (active) in assay [4]. Besides, the inhibition was 6% in assay [2] and 3% in assay [3]. In addition, the result in assay [5], in assay [6], in assay [7] and in assay [8] was inactive.

For the compound `CC1(C)N=C(N)N=C(N)N1OCCCc1cc(Cl)c(Cl)cc1Cl`, the growth inhibition in assay [1] is 96% (active); in assay [4], 95% (active). For the same compound, the values for the inhibition in assay [2] and in assay [3] were 55% (active) and 2%, respectively. Further, the outcome in assay [5], in assay [6], in assay [7] and in assay [8] was inactive.

Turning to `O=C(Nc1ccc(CN2CCOCC2)cc1)c1ccc(-c2ccc(Cl)cc2)o1`, the growth inhibition in assay [1] was 11%; in assay [4] it was 98% (active). The inhibition in assay [2] was 22%; in assay [3], -6%. Further, the outcome in assay [5], in assay [6], in assay [7] and in assay [8] was inactive.

Take `CS(=O)(=O)N1CC2(CCN(CCC(NC(=O)/C=C/c3ccccc3)c3ccc(Cl)c(Cl)c3)CC2)c2ccccc21` (centres undefined): the results for the growth inhibition in assay [1] and in assay [4] were 55% (active) and 97% (active), respectively. For the same compound, the inhibition in assay [2] was 18%; in assay [3] it was 2%. Also, the result in assay [5], in assay [6], in assay [7] and in assay [8] was inactive.

Turning to `Cc1cccc2[nH]c(-c3cccc(-c4ccc(NC(=O)C5CC(=O)Nc6ccccc65)cc4)c3)nc12` (centres undefined), the growth inhibition was 56% (active) in assay [1] and 87% (active) in assay [4]. Further, the inhibition was 15% in assay [2] and 3% in assay [3]. Moreover, the result in assay [5], in assay [6], in assay [7] and in assay [8] was inactive.

With `NCCCNc1nccc(N2CCc3ncnc(Nc4ccc(OCc5cccc(F)c5)c(Cl)c4)c3C2)n1`, the growth inhibition in assay [1] was 93% (active); in assay [4] it was 98% (active). Further, the inhibition in assay [2] was 18%; in assay [3] it was 0%. The outcome in assay [5], in assay [6], in assay [7] and in assay [8] was inactive.

`O=C(Nc1ccc(Cl)cc1)Nc1ccc(-c2cccc(-c3nc4ccccc4[nH]3)c2)cc1`: the growth inhibition in assay [1] is 78% (active); in assay [4], 100% (active). For the same compound, the inhibition was 69% (active) in assay [2] and -3% in assay [3]. For the same compound, the result in assay [5], in assay [6], in assay [7] and in assay [8] was inactive.
